In PubChem BioAssay (NCATS):
Records with an inconclusive call do not appear. Where a call stands in place of a potency, no number is given. The source made the active and inactive calls. Calls follow the shape of the dose curve; as a rule, active = well fitted inhibition curve with a large enough effect; inconclusive = small, poorly fitted or top-dose-only effect; inactive = flat fitted curve, though single readings scatter.

Test system: CP329
Assay: qHTS profiling for inhibitors of Plasmodium falciparum proliferation (AID 504749); also: nearly all actives have a fitted effect of over 60% in size
Details: P. falciparum in erythrocytes, SYBR Green DNA, 72 h; series mostly up to 28.7 µM
How it was run: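 Parasite proliferation within erythrocytes, 72 h exposure. Endpoint: SYBR Green I fluorescence after overnight lysis at room temperature. Controls: 0.29 uM artemisinin, DMSO.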
Potency is read from the fitted curve at half-maximal effect.

Structure (SMILES) | Potency
CCCCC[C@H](O)/C=C/[C@H]1[C@H](O)CC(=O)[C@@H]1C/C=C\CCCC(=O)O | inactive
O=C(CCCN1CCC(C(=O)c2ccc(F)cc2)CC1)c1ccc(F)cc1 | inactive
C(=C\c1ccncc1)/c1ccccc1 | inactive
O=C1N=C2SCCN2C(=O)C1Cc1ccc(Cl)cc1 (configuration not stated) | inactive
CCCCCCCCCCCC(=O)N(CCO)CCO | inactive
Cc1nc(NS(=O)(=O)c2ccc(N)cc2)nc(C)c1Br | inactive
O=c1[nH]c(=O)n([C@H]2C[C@H](O)[C@@H](CO)O2)cc1/C=C/Br | inactive
CC12CCC(C[N+](C)(CCC[N+](C)(C)C)C1)C2(C)C (configuration not stated) | inactive
CC(C)NCC(O)COc1ccccc1-n1cccc1 (configuration not stated) | inactive
F[Si-2](F)(F)(F)(F)F | inactive
CN(Cc1ccccc1)Cc1ccccc1 | inactive
OCc1ccccc1 | inactive
O=[n+]1ccn([O-])c2ccccc21 | inactive
OCC(O)CO | inactive
CC(=O)NCCCS(=O)(=O)O | inactive
CCN(CC)CCOc1ccc2nc(N(C)C)sc2c1 | inactive
Cc1cccc(Nc2ncccc2C(=O)O)c1C | inactive
CCCCC(CC)CCC(CC(C)C)OS(=O)(=O)O (configuration not stated) | inactive
C[C@H](N)C(=O)N[C@@H](C)P(=O)(O)O | inactive

Structure (SMILES) | Potency
CC(=O)Nc1ccc(NC(=S)NC(=O)c2ccc(C(C)(C)C)cc2)cc1 | inactive
CN1CCc2c(c3ccccc3n2Cc2ccccc2)C1 | inactive
CO/N=C(\C(=O)N[C@@H]1C(=O)N2C(C(=O)[O-])=C(C[n+]3cccc4c3CCC4)CS[C@H]12)c1csc(N)n1 | inactive
Cc1cc(-c2ccc(N=Nc3ccc4c(S(=O)(=O)O)cc(S(=O)(=O)O)c(N)c4c3O)c(C)c2)ccc1N=Nc1ccc2c(S(=O)(=O)O)cc(S(=O)(=O)O)c(N)c2c1O | inactive
CCC(C(=O)NC(N)=O)c1ccccc1 (configuration not stated) | inactive
Cn1cc(NC(=O)c2cc(NC(=O)c3cc(NC=O)cn3C)cn2C)cc1C(=O)NCCC(=N)N | 15.1 µM (active)
CCc1ncnc2cc(OC)c(OC)cc12 | inactive
Cc1ncc(C[n+]2csc(CCO)c2C)c(N)n1 | inactive
O[C@@H]([C@H](O)[C@H](O)CBr)[C@H](O)CBr | inactive
O=[N+]([O-])c1c(Cl)cccc1-c1c[nH]cc1Cl | inactive
C[C@@](Cc1ccc(O)c(O)c1)(NN)C(=O)O | inactive
CC(=O)Oc1cc(C(F)(F)F)ccc1C(=O)O | inactive
CCCCC | inactive
O=P(O)(O)CP(=O)(O)O | inactive
CCCCC[C@H](O)/C=C/[C@@H]1[C@H]2C/C(=C/CCCC(=O)O)O[C@H]2C[C@H]1O | inactive
C[Si](C)(C)O[Si](C)(C)C | inactive
O.O.O.O.O.O.O.O=S(=O)([O-])[O-].[Co+2] | 12 µM (active)
Cc1c(C)c2c(c(C)c1OC(=O)CCC(=O)O)CC[C@@](C)(CCC[C@H](C)CCC[C@H](C)CCCC(C)C)O2 | inactive
